Activity change, negative = inhibition and Potency data for 40 compounds are collected here from PubChem BioAssay AID651784 (National Center for Advancing Translational Sciences (NCATS), 2012).

Inconclusive results are not listed. Activity calls are given as the source filed them. Calls follow the shape of the dose curve; as a rule, active = well fitted inhibition curve with a large enough effect; inconclusive = small, poorly fitted or top-dose-only effect; inactive = no such curve, though single readings can be large or run the other way.
Potency is read from the fitted curve at half-maximal effect.

A short description of this test: Acumen qHTS Assay for Inhibitors of the mTORC1 Signaling Pathway in MEF (Tsc2-/-, p53-/-) Cells: Hit Validation. Also: nearly all actives have a fitted effect of over 65% in size. The note with it: Acumen imaging; activity change, negative = inhibition: at 37.3 µM (top of the series). The source says:
The mammalian target of rapamycin (mTOR) is an intracellular serine/threonine kinase Aberrant regulation of mTOR signaling plays a causative role in a number of human diseases, including cancer, benign tumors such as lymphangioleiomyomatosis (LAM) and Tuberous Sclerosis Complex (TSC), and metabolic diseases such as diabetes and obesity. This project aims to identify inhibitors of ribosomal protein S6 (rpS6) phosphorylation. The phosphorylation of rpS6 is a key event downstream of mTOR activation. The assay uses a phospho-specific antibody of phospho-rpS6 to detect inhibitors of mTOR activation. Mutations in the Tsc1 and Tsc2 genes are the underlying genetic lesions responsible for TSC, causing constitutive activation of the mTORC1 pathway and leading to profound effects on cell metabolism. Aberrant metabolism in cancer has recently received significant attention as a target to develop therapeutic agents in the treatment of cancer.1 As Tsc2-/- cells have lost the ability to respond to energy and growth factor deprivation, these cells are unable to properly down regulate cellular biosynthetic processes in response to metabolic stress, and are thus extremely sensitive to glucose deprivation-induced death.2 A central goal of this project is to explore the unique cell survival and metabolic properties of cells with Tsc1 or Tsc2 by screening for compounds that selectively target the Tsc2-/- MEFs by screening both Tsc2-/- and WT MEF cell lines. We hope to better understand these aspects of TSC physiology in order to exploit them for therapeutic benefit.
NIH Molecular Libraries Probe Production Centers Network [MLPCN]
NIH Chemical Genomics Center [NCGC]
Assay Submitter (PI): Blenis, John; Harvard University
For quantitative high throughput analysis of mTORC1 signaling, we developed a cell-based assay for immuno-fluorescence based detection of rpS6 phosphorylation on the Acumen Explorer that will be used a platform for the primary small molecule screen. Mouse embryonic fibroblasts (MEFs) are cultured in 1536-well plates using DMEM + 10% FBS. Twenty-four hrs after plating, test compounds (solubilized in DMSO) are delivered and incubated with the cells for 24 hrs at 37 degree Celsius. Following the incubation, media with compound is aspirated and the cells are fixed in 4% paraformaldehyde (PFA) containing PBS + 0.2% TX-100. Next, PFA is aspirated, cells are washed two times with PBS plus 0.2% TX-100 and the cells are blocked for 1 hr at room temperature (blocking buffer: LiCOR Blocking Buffer plus 0.2% TX-100). This is followed by aspiration and staining with Alexa-488 conjugated-phospho-rpS6 Ser235/236 antibody for 2 hours at room temperature (Cell Signaling Technology # 4803, 1:50 dilution in blocking buffer). Cells are washed two times with PBS plus 0.2% TX-100, and stained with 10 uM propidium iodide (PI) for 20-25 minutes for cell number measurement (1:500 dilution of Hoescht staining is also added for IN Cell imaging). The plates are scanned on the Acumen Explorer laser scanning instrument (TTP Labtech) using the 488nm laser for simultaneous excitation of the Alexa-488 and PI. […] Fluorescence emission from the PI stain is selected using a 575-640 nm band pass filter. The normalized phospho-S6 staining is calculated as the ratio of the integrated Alexa 488 intensity divided by the integrated PI intensity for the single concentration rapamycin control (7.5 nM) and DMSO columns. […] Inhibition of the pathway is defined based on the normalized phospho-S6 intensity in rapamycin treated cells. Active cells are defined as those with a normalized phospho-S6 staining above this threshold, and each treatment is reported as the % positive cells in the well, where thresholds are defined by selecting wells with the highest and lowest signal and differentiating between the % non-active and % active populations. In addition to the pathway specific phospho-S6 endpoint, the number of PI stained cells from the Acumen is recorded as a measure of cell viability. […]
In the case of `Cc1ccc(-c2nnn(CC(=O)N(CC(=O)NCCC(C)C)c3ccc(F)cc3)n2)cc1`, the activity change, negative = inhibition worked out at 20.3%.

As to `Nc1nnc(SCC(=O)Nc2cccc(F)c2)s1`, the activity change, negative = inhibition was determined as 16.3%.

Consider `COC(=O)c1ccccc1NC(=O)CSc1n[nH]c(CC(C)C)n1`, for which the activity change, negative = inhibition worked out at 5.05%.

For the compound `O=C(Cn1c(=O)n(Cc2ccc3c(c2)OCO3)c(=O)c2ccc(C(=O)NC3CCCCC3)cc21)Nc1ccccc1F`, the activity change, negative = inhibition was -94.5%.

Regarding `CC(C)CCNC(=O)C(=O)Nc1c2c(nn1-c1ccc(Cl)cc1)CSC2`, the Potency is 5.85 µM (active).

For the compound `Cc1ccc(C)c(N2CCN(CCCNC(=O)Nc3ccc(Cl)cc3)CC2)c1`, the activity change, negative = inhibition is -77%.

As for `Cc1ccc(-n2ncc(C(=O)NCCCN3CCc4ccccc4C3)c2C2CCN(C(=O)OC(C)(C)C)CC2)c(C)c1`, the activity change, negative = inhibition was -11.4%.

Consider `CCS(=O)(=O)c1oc(-c2ccc(F)cc2)nc1S(=O)(=O)c1ccc(Br)cc1`, for which the Potency was 4.14 µM (active).

Turning to `COc1cc(Cl)c(C)cc1NC(c1ccccc1)c1nnc(-c2ccccc2Cl)o1` (stereo not given), the activity change, negative = inhibition is -9.11%.

As to `Cc1ccc(NC(=O)CCS(=O)(=O)c2ccc3nc(C)sc3c2)cc1`, the activity change, negative = inhibition is -65.5%.

On to `Fc1ccc(Nc2nc3nonc3nc2Nc2cccc(C(F)(F)F)c2)cc1`, for which the Potency was 1.85 µM (active).

For `COc1ccc(CCNC(=O)c2ccc3c(c2)N(Cc2ccccc2)CCS3)cc1OC`, the Potency was 5.21 µM (active).

As to `CCC1CN(C(=O)NCc2ccc(F)cc2)c2cc(C)ccc2O1` (stereo not given), the activity change, negative = inhibition came out at 0.784%.

Consider `CCCCNC(=O)CSc1c2c(nc3ccc(Cl)cc13)CCCC2`, for which the activity change, negative = inhibition is -28.5%.

With `CCCCN(C)CCNC(=O)C1CCN(c2nc3ccc(CC)cc3s2)CC1`, the activity change, negative = inhibition was -90.7%.

On to `COc1cc(C)ccc1OCCn1c(-c2ccc(Cl)cc2)nc2ccccc2c1=O`, for which the activity change, negative = inhibition was -1.14%.

For the compound `Cc1ccccc1NC(=O)c1sc2nc3c(cc2c1N)CCCC3`, the activity change, negative = inhibition is -21.3%.

With `Cn1nnnc1SCCCNCc1ccccc1OCc1ccc(Cl)cc1`, the activity change, negative = inhibition is -60%.

As to `COc1ccc(OCC(O)Cn2c(=N)n(CCN3CCCCC3)c3ccccc32)cc1` (stereo not given), the Potency was 16.5 µM (active).

Turning to `CCCCOC(=O)c1ccc(NC(=O)c2sc3nc(C)cc(C)c3c2N)cc1`, the activity change, negative = inhibition was -72%.

For the compound `Cc1cc(C)c(NC(=O)C2CCN(c3nc4ccccc4n4cccc34)CC2)c(C)c1`, the Potency was 14.7 µM (active).

In the case of `Cc1ccc(NC(=O)Nc2cccs2)c(C)c1`, the activity change, negative = inhibition is -40.4%.

Take `COC(=O)c1c(C)oc2ccc(N(C(=O)c3ccncc3)S(=O)(=O)c3ccc(OC)cc3)cc12`: the Potency is 1.85 µM (active).

Regarding `Cc1ccc(Nc2nc(C(N)=O)c(NC(=O)c3ccccc3Br)s2)cc1`, the Potency was 5.85 µM (active).

As to `Cc1ccccc1CN1C(=O)C(O)(CC(=O)c2cccc(Br)c2)c2ccccc21` (stereo not given), the activity change, negative = inhibition is -20%.

In the case of `Cc1ccc(S(=O)(=O)c2nnn3c2nc(NCc2cccs2)c2sccc23)cc1`, the activity change, negative = inhibition was -1.4%.

Take `Cc1cc(C)c(NC(=O)c2sc3nc(C)cc(C)c3c2NC(=O)c2ccccc2)c(C)c1`: the activity change, negative = inhibition is -8.54%.

As for `CC1=C(C(=O)Nc2ccc(C)cc2C)C(c2cc(Br)ccc2F)n2ncc(C(=O)Nc3ccc(C)cc3)c2N1` (stereo not given), the Potency was 9.27 µM (active).

Consider `COc1ccc(C(=O)c2sc(Nc3ccccc3)nc2N)cc1`, for which the activity change, negative = inhibition is -4.73%.

Turning to `CC(=O)C1=C(c2ccc(Cl)c(Cl)c2)N(C(C)=O)n2cnnc2S1`, the Potency is 5.21 µM (active).

Consider `CS(=O)(=O)CCNCc1ccc(-c2ccc3ncnc(Nc4ccc(OCc5cccc(F)c5)c(Cl)c4)c3c2)o1`, for which the activity change, negative = inhibition worked out at 5.21%.

For `CC1=Nc2cc(C(=O)NC3CCCC3)ccc2Sc2ccc(Br)cc21`, the activity change, negative = inhibition was -107%.

Take `COC(=O)CN1C(=O)C(C)(C)c2cc(S(=O)(=O)Nc3ccc(Br)cc3F)ccc21`: the Potency was 9.27 µM (active).

`CCOC(=O)c1ccc(NC(=O)c2nc(S(=O)(=O)Cc3ccccc3)ncc2Cl)cc1`: the Potency was 4.65 µM (active).

In the case of `Cc1cccc(C(=O)Nc2c(C(=O)NCc3ccc(Cl)cc3)sc3nc(C)cc(C)c23)c1`, the activity change, negative = inhibition is -92.4%.

`COc1ccc(NS(=O)(=O)c2ccc(-n3cccn3)cc2)cc1OC`: the activity change, negative = inhibition was -78.8%.

Regarding `Cc1ccc(C(=O)Nc2c(C(=O)NCc3ccc(Cl)cc3)sc3nc(C)cc(C)c23)cc1`, the activity change, negative = inhibition was -89.8%.

With `COc1cccc(-c2oc3ccc(C)cc3c(=O)c2O)c1`, the activity change, negative = inhibition is -44.4%.

For `CCOC(=O)c1[nH]c2ccccc2c1NC(=O)c1ccccc1OCC`, the Potency was 2.93 µM (active).

On to `CS(=O)(=O)N(CC(=O)NCCc1ccccc1)c1cc(C(F)(F)F)ccc1Cl`, for which the activity change, negative = inhibition turned out to be 30.3%.
